Measurements reported in PubChem BioAssay AID588832 (Broad Institute, 2011).
The whole screen tested about 8,000 compounds, of which fewer than 10 were called active. How the calls were made is not given here. Not all results are given here.

Test system: hedgehog, isoform A (Drosophila melanogaster)
Experiment: Hh protein inhibition, biochemical readout – plate reader, single concentration, primary screen (AID 588832);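 further: 0% = neutral control wells and 100% = positive control wells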
Settings: Biochemical plate reader assay, at 30.3 µM, hits give high values

Row | SMILES | inhibition
1 | Cc1ccc(C)c(N2CCN(C(=O)c3cc(S(=O)(=O)N4CCOCC4)cn3C)CC2)c1 | 8.45% (inactive)
2 | CC(=O)NCCn1c(C)cc2ccccc21 | 0% (inactive)
3 | Cc1ccc(S(=O)(=O)NCc2ccc3c(c2)cc(C)n3C)cc1 | 11.8% (inactive)
4 | COc1ccccc1NC(=O)NCCCN1CCN(c2cccc(Cl)c2)CC1 | -5.49% (inactive)
5 | COc1ccc2[nH]c3c(c2c1)CCN1C(=O)N([C@@H](C)C(=O)NCc2ccc(C)cc2)C(=O)[C@]31C | 0% (inactive)
6 | O=C(CSc1nc2c(c(=O)n1-c1ccccc1)SCC2)N1CCN(c2ccccc2)CC1 | 5.23% (inactive)
7 | COc1ccc(CN2CCN(C(=O)Cn3ncn4cccc4c3=O)CC2)c(OC)c1OC | 2.17% (inactive)
8 | COc1ccccc1CNC(=O)[C@H](Cc1c[nH]c2ccccc12)NC(=O)[C@@H]1Cc2ccccc2CN1 | 3.6% (inactive)
9 | COc1cccc(-c2nc(C(=O)NCC3CCCO3)cc3c2[nH]c2ccccc23)c1 (centres undefined) | 0.0615% (inactive)
10 | Cc1cc2ccccc2n1CCNC(=O)C(C)(C)C | 57.3% (active)
11 | CC1(C)Cc2c(C#N)c(NC3CCCCC3)nc(-c3ccco3)c2CO1 | 3.64% (inactive)
12 | O=C1C=C(O)c2c(O)cc(O)c(O)c2C1=O | 93.1% (active)
13 | CCC(NS(=O)(=O)c1ccc(C)cc1)C(=O)N1CCN(c2ccccn2)CC1 (centres undefined) | 20.8% (inactive)
14 | CCOc1ccc(CC(=O)NCc2ccc3c(c2)cc(C)n3C)cc1 | 3.85% (inactive)
15 | O=C(Cc1cc(=O)[nH]c(=O)[nH]1)NCCN1CCOCC1 | 9.62% (inactive)
16 | Cc1ccc(S(=O)(=O)Nc2ccccc2C(=O)Nc2sccc2C(=O)NN(C)C)cc1 | 7.69% (inactive)
17 | COc1ccc(Nc2nc(N)nc(CN3CCc4ccccc4C3)n2)cc1 | 5% (inactive)
18 | O=C(NCc1ccco1)C(=O)NCC1OCCN1S(=O)(=O)c1ccccc1 (centres undefined) | 7.69% (inactive)
19 | Cc1nc2sc(C(c3ccccc3)N3CCN(C)CC3)c(O)n2n1 (centres undefined) | 14.5% (inactive)
20 | COc1cc2cccc(OC)c(=O)c2c(OC)c1OC | -1.79% (inactive)
21 | O=C(COc1ccc2c(-c3ccccc3)cc(=O)oc2c1)N1C[C@H]2C[C@@H](C1)c1cccc(=O)n1C2 | 1.72% (inactive)
22 | Cc1c(C(=O)NNc2cc(=O)n(C)c(=O)n2C)cccc1[N+](=O)[O-] | 1.72% (inactive)
23 | Cc1ccc2c(c1)N(C(=O)CCC(=O)NCCCN1CCN(C)CC1)CCO2 | 5.23% (inactive)
24 | COc1ccccc1C(=O)OCn1nnc2ccccc2c1=O | -5% (inactive)
